Screens deposited in PubChem BioAssay by National Center for Advancing Translational Sciences (NCATS).
An excerpt weighted towards active compounds, which were near 2.1% of everything screened.
Abeta rescue: qHTS for compounds that reverse cellular toxicity of Amyloid beta (A-beta) peptide in yeast: Primary Screen; 410,000 compounds, 0.063% hits; AID 1347071, 2019; yeast expressing A-beta42, growth rescue, OD600, 48 h; response scale: 0% DMSO, 100% iron-clioquinol control; Potency, µM (top dose mostly 46.1 µM), hits mostly activators; also: nearly all actives have a fitted effect of over 55% in size
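Growth rescue measured by 600 nm absorbance after 48 h yeast culture at 30 C with compound. Values normalized between DMSO and an equimolar ferric chloride plus clioquinol control.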
aSyn yeast inh: qHTS of alpha-syn Inhibitors | Yeast expressing alpha-synuclein, growth rescue, BacTiter-Glo, 24 h | Potency, µM (series often up to 46.1 µM), actives largely listed as activators | 370,000 compounds, 0.14% hits; also: nearly all actives have a fitted effect of over 65% in size
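Galactose-induced alpha-syn yeast (OD600=0.02, raffinose-pregrown) + pinned cpd, 24 hr, 30 deg C; growth by BacTiter-Glo luminescence. Growth restoration scores as activation.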
TDP43 rescue: qHTS of TDP-43 Inhibitors; Potency, µM (top dose mostly 46.1 µM), actives largely listed as activators; 410,000 compounds, 1.8% hits; AID 652104, 2013; TDP-43 expressing yeast growth rescue, BacTiter-Glo, 24 h; also: nearly all actives have a fitted effect of over 50% in size
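Cell-based yeast growth screen: TDP-43 expression induced in galactose, inoculum OD600=0.02 after raffinose pregrowth to mid-log. Read-out BacTiter-Glo luminescence at 24 hr, 30 deg C; inhibition of toxicity seen as signal increase.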
FUS suppressor: qHTS for Suppressors of FUS Proteinopathy: Primary screen using FUS-linked yeast assay; S. cerevisiae FUS-expressing, growth rescue, OD600, 24 h; Potency, µM (series often up to 76.6 µM), most hits filed as activators; 390,000 compounds, 0.24% hits; AID 1347120, 2019; also: nearly all actives have a fitted effect of over 55% in size
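Quantitative HTS measuring growth restoration of FUS-toxic yeast. Galactose-induced cells (OD 0.005) were exposed 24hr at 30C to compounds at several concentrations, then absorbance at 600 nm was recorded.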
Large screens that a line does not name were inactive; ! = repeats disagree. Calls follow the shape of the dose curve; as a rule, active = well fitted curve in the direction sought with a large enough effect; inconclusive = small, poorly fitted or top-dose-only effect, or another doubt; inactive = no such curve, though single readings can be large; an effect the other way counts as inactive or inconclusive.

CC1(c2nnnn2Cc2ccccc2)CCCCC(=O)N1Cc1cccs1 (configuration not stated)	none (no result: Abeta rescue, aSyn yeast inh, TDP43 rescue)
CCOC(=O)c1c(N2C(=O)CC(Sc3ccccc3C(=O)O)C2=O)sc(C)c1C (configuration not stated)	Abeta rescue inconclusive, TDP43 rescue 14µM
CCCN1CNc2c(c(=O)[nH]c(=S)n2CCc2cc(OC)cc(OC)c2)C1	none (no result: Abeta rescue, TDP43 rescue, FUS suppressor)
Nn1c(SCC(=O)Nc2cc(C(F)(F)F)ccc2Cl)nnc1-c1n[nH]c2c1CCC2	none (no result: Abeta rescue, aSyn yeast inh, TDP43 rescue)
O=C(NNC(=S)Nc1ccccc1)c1cc(-c2cccnc2)nc2ccccc12	TDP43 rescue inconclusive
Cc1ccc(Nc2c(F)cccc2Cl)c(CC(=O)O)c1	none (no result: Abeta rescue, aSyn yeast inh, TDP43 rescue)
Cn1c(NCC2CCCCC2)nc2cc(-c3ccsc3)sc2c1=O	TDP43 rescue 20µM
Cn1c(=O)c2c(nc(NCc3ccccc3)n2Cc2ccc(Cl)c(Cl)c2)n(C)c1=O	none (no result: aSyn yeast inh)
Cc1ccc(CN[C@@H]2CC[C@@]34CCCN3C(=O)CCC[C@H]4C2)cc1	none (no result: Abeta rescue, aSyn yeast inh, TDP43 rescue)
COc1ccc(CNC(=O)c2cc3ccccn3n2)c(OC)c1	none (no result: aSyn yeast inh)
NC(=O)C1CCN(c2nc(-c3ccc4ccccc4c3)cs2)CC1	none (no result: aSyn yeast inh, TDP43 rescue)
C=CCn1c(SCC(=O)O)nnc1-c1ccco1	none (no result: Abeta rescue, aSyn yeast inh, TDP43 rescue)
C=CCN1C(=O)[C@H](CC(=O)NCCCOCCCC)[C@@]2(C(=O)OCC)CCCC=C12	none (no result: Abeta rescue, aSyn yeast inh, TDP43 rescue)
O=C1/C(=C/c2ccccc2Cl)SC(=S)N1CCCC(=O)N(CCO)c1ccccc1	aSyn yeast inh 18µM
O=C(COC(=O)c1c(Cl)cccc1Cl)NCc1cccs1	TDP43 rescue inconclusive (no result: FUS suppressor)
CC(=O)c1cccc(-c2ccnc3c2CC(C(=O)Nc2ccc(Cl)c(C(F)(F)F)c2)O3)c1 (configuration not stated)	TDP43 rescue 16µM
Cc1cccc2sc(NC(=O)CN(C)S(=O)(=O)c3ccc(Br)s3)nc12	TDP43 rescue inconclusive
O=C(N/N=C/c1cc([N+](=O)[O-])ccc1O)C1CCCCC1	aSyn yeast inh 4µM
Cn1c2nc3ccccc3c-2nc2ccccc21	aSyn yeast inh 16µM
O=C(Oc1ccccc1/C=C\C(=O)c1cc2ccccc2o1)c1cccc(F)c1	TDP43 rescue inconclusive
CCc1nnc(NC(=O)C2Cc3ccccc3CN2S(=O)(=O)c2ccc(C)cc2)s1 (configuration not stated)	FUS suppressor 14µM
CS(=O)(=O)N1CCC[C@]2(CC[C@@H](CCC#N)O2)C1	none (no result: Abeta rescue, aSyn yeast inh, TDP43 rescue)
C#CCSc1nccc(-c2nn(-c3ccc(C)cc3)ccc2=O)n1	FUS suppressor 35µM
CCOc1ccc(C(=O)NCC(=O)N2CCN(Cc3ccccc3)CC2)cc1	none
CC(=O)N1CCC(C(=O)N2c3ccccc3N=C(c3ccc4c(c3)OCO4)C2C(=O)Nc2c(C)cccc2C)CC1 (configuration not stated)	none
Cc1cc(C)cc(NC(=O)C(CC(C)C)NC(=O)C2CCCCC2)c1 (configuration not stated)	none (no result: aSyn yeast inh)
COc1ccc(NC(=O)CN(C)C(=O)c2cccc(S(=O)(=O)N3CCN(c4ccc(F)cc4)CC3)c2)cc1	FUS suppressor 22µM
Ic1ccc(/C=C2\C=Cc3ccccc32)cc1	none (no result: Abeta rescue, TDP43 rescue, FUS suppressor)
COc1ccc(-c2nc(-c3ccccc3)c(-c3cc([N+](=O)[O-])ccc3C)[nH]2)cc1O	none
CCOC(=O)c1c(NC(=S)Nc2cccnc2)sc(C)c1C	TDP43 rescue 12.6µM
N=c1c2c(ncn1CCN1CCOCC1)Oc1ccc3ccccc3c1C2c1ccccc1 (configuration not stated)	none (no result: aSyn yeast inh)
COC(=O)c1cccc(NC(=O)COc2cccc([N+](=O)[O-])c2)c1	TDP43 rescue 11µM
CCCCN(CC)S(=O)(=O)c1ccc(C(=O)Nc2nnc(CSC)o2)cc1	aSyn yeast inh 31.6µM, TDP43 rescue inconclusive
O=S(=O)(Nc1nc2ccccc2nc1Cl)c1ccccc1	TDP43 rescue 35µM
CCOC(=O)[C@@]12CCC3=C1N(CCC3)C(=O)[C@H](CC(=O)NCCCN1CCCC1=O)C2	none (no result: Abeta rescue, aSyn yeast inh, TDP43 rescue)
COc1cccc(-c2cccc(-c3nc(C(=O)NCc4ccc5c(c4)OCO5)cc4c3[C@H](CCO)N(S(=O)C(C)(C)C)C4)c2)c1 (some centres not stated)	FUS suppressor 20µM
C[C@H]1C2CC(OC(=O)NCc3ccccc3)C(C2)[C@H]2CCCCN21 (some centres not stated)	none (no result: Abeta rescue, aSyn yeast inh, TDP43 rescue)
CCN(CC)C(=O)O[C@H]1CC[C@@]23CCCN2C(=O)CCC[C@H]3C1	none (no result: Abeta rescue, aSyn yeast inh, TDP43 rescue)
COCCNC(=O)C[C@H]1CC[C@H]2[C@@H](COc3ccc(NC(=O)Nc4cccc(F)c4)cc3C(=O)N2C)O1	none (no result: Abeta rescue, aSyn yeast inh, TDP43 rescue)
COc1ccccc1Cc1c(-c2ccc(OC)c(OC)c2)nc2c3ccccc3ccn12	TDP43 rescue 11µM, FUS suppressor inconclusive
FCCCOc1ccc(-c2ccnc3ncnn23)cc1	TDP43 rescue 22µM
Cc1cccc(NC(=O)COc2ccccc2C(=O)Nc2ccccc2)c1	none (no result: Abeta rescue, TDP43 rescue, FUS suppressor)
CC(C)(C)S(=O)N1Cc2cc(C(=O)NCc3ccc(Oc4ccccc4)cc3)nc(-c3cccc(-c4cc5ccccc5o4)c3)c2[C@H]1CCO (some centres not stated)	FUS suppressor inconclusive
COc1cc(/C=C/C(=O)OCC(=O)Nc2cc(S(=O)(=O)N3CCCCC3)ccc2C)ccc1O	FUS suppressor 25µM
CCCCn1c(CCC(=O)O)ccc1-c1cccs1	TDP43 rescue 18µM
COc1cccc(N2CCN(CC(=O)NCc3ccc(Cl)cc3)CC2)c1	none (no result: Abeta rescue, aSyn yeast inh, TDP43 rescue)
Cc1ccc(S(=O)(=O)N2CCN(c3nc(-c4cccs4)nc4ccccc34)CC2)c(C)c1	none (no result: Abeta rescue, TDP43 rescue, FUS suppressor)
CNc1ncc(C(=O)c2ccc(Cl)cc2)s1	TDP43 rescue 10µM
O=C(c1ccc2c(c1)N(Cc1ccc(Cl)cc1)C(=O)c1ccccc1S2(=O)=O)N1CCCC1	FUS suppressor 32µM (no result: aSyn yeast inh)
Cc1nc([N+](=O)[O-])c(Br)n1CC(=O)c1ccc(Cl)cc1	TDP43 rescue 13µM
N#C/C(=C/c1ccc(N2CCCCC2)o1)c1cccc(F)c1	FUS suppressor 32µM
CCOc1ccc(C(=O)NCC(=O)OCc2c(F)cccc2Cl)cc1OCC	none
Cc1nc2ccccc2n1CCc1nc2c3ccccc3nc(SCc3ccc(C#N)cc3)n2n1	none (no result: aSyn yeast inh)
Cc1sc2nc(-c3ccccn3)[nH]c(=O)c2c1-c1ccccc1	aSyn yeast inh inconclusive, TDP43 rescue 18µM
CNc1oc(-c2ccc(Cl)cc2)nc1P(=O)(c1ccccc1)c1ccccc1	TDP43 rescue 17.8µM, FUS suppressor inconclusive
Cc1ccc(O)c(NC(=O)CCS(=O)(=O)c2nc(-c3cccs3)cc(C(F)(F)F)n2)c1	TDP43 rescue 11µM (no result: aSyn yeast inh)
Cc1ccsc1C=Nn1c(-c2n[nH]c3c2CCC3)n[nH]c1=S	none (no result: Abeta rescue, aSyn yeast inh, TDP43 rescue)
Clc1ccc(-c2cc3ccccc3[nH]2)cc1	TDP43 rescue 10µM
O=C(COC(=O)/C=C/c1ccco1)NCc1ccc(Cl)cc1	TDP43 rescue 10µM
CC(C)C[C@H]1CNC(=S)N1C[C@H]1CCCN1C[C@H](CC(C)C)N1C[C@H](CC(C)C)N(CCc2ccccc2)C1=S	Abeta rescue inconclusive
FC(F)(F)c1cccc(N2CCN(C(=S)Nc3nccc4ccccc34)CC2)c1	none (no result: Abeta rescue, aSyn yeast inh, TDP43 rescue)
